# Assay results from the supplement of paper PMC12645437, “Orthogonal IMiD-Degron Pairs Induce Selective Protein Degradation in Cells” (ACS Chemical Biology, 2025).
# Over roughly 8,300 sequences, “log2 fold change of degron read counts, EGFP-low vs EGFP+ sorted cells (limma voom), compound-induced degradation” has its median near -1.1; the highest 2% begin near 3.2. What follows is part of a selection rich in the highest values, with near analogues and random picks from the rest.
# B1: 46F_47S_49E_50V_52G_53A_54I_55F_67L_, Q9UKT9 (peptide)
# chain: FSCEVCGAIFTQKGNLLRHIKL
# B2: 46F_47Y_49E_50V_52G_53A_54I_55F_67L_, Q9UKT9 (peptide)
# chain: FYCEVCGAIFTQKGNLLRHIKL
# B3: 46F_47C_49S_50V_52G_53H_54L_55F_67L_, Q9UKT9 (peptide)
# chain: FCCSVCGHLFTQKGNLLRHIKL
# B4: 46F_47R_49E_50Q_52G_53A_54G_55F_67L_, Q9UKT9 (peptide)
# chain: FRCEQCGAGFTQKGNLLRHIKL
# B5: 46F_47S_49N_50V_52G_53A_54E_55F_67L_, Q9UKT9 (peptide)
# chain: FSCNVCGAEFTQKGNLLRHIKL
# B6: 46F_47L_49N_50Q_52G_53H_54T_55F_67L_, Q9UKT9 (peptide)
# chain: FLCNQCGHTFTQKGNLLRHIKL
# B7: 46F_47I_49S_50V_52G_53H_54T_55F_67L_, Q9UKT9 (peptide)
# chain: FICSVCGHTFTQKGNLLRHIKL
# B8: 46F_47F_49D_50I_52G_53A_54T_55F_67L_, Q9UKT9 (peptide)
# chain: FFCDICGATFTQKGNLLRHIKL
# B9: 46F_47H_49E_50V_52G_53A_54S_55F_67L_, Q9UKT9 (peptide)
# chain: FHCEVCGASFTQKGNLLRHIKL
# B10: 46F_47R_49E_50V_52G_53A_54S_55F_67L_, Q9UKT9 (peptide)
# chain: FRCEVCGASFTQKGNLLRHIKL
# B11: 46F_47A_49E_50V_52G_53A_54S_55F_67L_, Q9UKT9 (peptide)
# chain: FACEVCGASFTQKGNLLRHIKL
# B12: 46F_47C_49N_50V_52G_53A_54S_55F_67L_, Q9UKT9 (peptide)
# chain: FCCNVCGASFTQKGNLLRHIKL
# B13: 46F_47A_49N_50V_52G_53A_54S_55F_67L_, Q9UKT9 (peptide)
# chain: FACNVCGASFTQKGNLLRHIKL
# B14: 46F_47V_49E_50V_52G_53A_54S_55F_67L_, Q9UKT9 (peptide)
# chain: FVCEVCGASFTQKGNLLRHIKL
# B15: 46F_47Q_49E_50V_52G_53A_54D_55F_67L_, Q9UKT9 (peptide)
# chain: FQCEVCGADFTQKGNLLRHIKL
# B16: 46F_47Y_49E_50V_52G_53A_54S_55F_67L_, Q9UKT9 (peptide)
# chain: FYCEVCGASFTQKGNLLRHIKL
# B17: 46F_47M_49E_50V_52G_53A_54S_55F_67L_, Q9UKT9 (peptide)
# chain: FMCEVCGASFTQKGNLLRHIKL
# B18: 46F_47Q_49E_50V_52G_53A_54S_55F_67L_, Q9UKT9 (peptide)
# chain: FQCEVCGASFTQKGNLLRHIKL
# B19: 46F_47I_49E_50V_52G_53A_54S_55F_67L_, Q9UKT9 (peptide)
# chain: FICEVCGASFTQKGNLLRHIKL
# Molecular target: T1, CRBN, Q96SW2
# T1 chain: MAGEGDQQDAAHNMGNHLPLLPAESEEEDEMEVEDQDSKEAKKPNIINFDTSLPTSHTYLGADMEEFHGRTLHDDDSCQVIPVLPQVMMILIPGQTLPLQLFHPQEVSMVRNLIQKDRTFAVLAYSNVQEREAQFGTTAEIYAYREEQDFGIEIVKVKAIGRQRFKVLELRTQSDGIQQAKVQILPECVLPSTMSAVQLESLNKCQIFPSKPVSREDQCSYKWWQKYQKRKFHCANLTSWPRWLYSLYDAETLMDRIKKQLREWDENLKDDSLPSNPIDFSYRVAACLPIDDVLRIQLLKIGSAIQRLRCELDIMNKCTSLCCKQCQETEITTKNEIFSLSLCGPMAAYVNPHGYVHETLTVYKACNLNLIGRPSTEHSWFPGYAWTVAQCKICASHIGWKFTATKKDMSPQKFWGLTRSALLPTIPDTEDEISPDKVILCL
# Assay: log2 fold change of degron read counts, EGFP-low vs EGFP+ sorted cells (limma voom), compound-induced degradation; higher = more compound-induced degradation of the degron-EGFP fusion; degrons are variants of IKZF1/3 zinc finger 2; compound dose not given here
# Conditions: Jurkat, 18 h
# Method: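 Pooled library of 8380 IKZF3 ZF2 degron mutants (positions 146-167 varied within the IKZF3 130-189 degron; only the varied core is printed, flanks not printed) fused to EGFP with IRES-mCherry, lentivirally expressed in Jurkat cells. mCherry+ cells were treated with one IMiD compound for 18 h (dose not stated) and FACS-sorted into EGFP-low and EGFP+ populations. Degron sequences were counted by NGS, and log2FC (EGFP-low vs EGFP+) was estimated by limma voom over 3 biological replicates.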
# [1] = compound: compound 19 (5-tert-butyl-thalidomide)
# [2] = compound: compound 22 (5-morpholino-thalidomide)
# [3] = compound: compound 33 (diphenyl IMiD analogue)
# 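Also: pooled lentiviral library of zinc finger degron-EGFP fusions in mCherry-positive Jurkat cells, FACS-sorted after compound exposure, with degron abundance counted by next-generation sequencing.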
Sequence,log2 fold change of degron read counts [1],log2 fold change of degron read counts [2],log2 fold change of degron read counts [3],log2 fold change of degron read counts (compound: thalidomide)
B1,1.27,0.887,1.42,0.379
B2,2.89,3.45,2.43,0.38
B3,-2.25,-2.38,-2.22,-2.25
B4,-0.467,-1.48,0.986,-0.649
B5,-1.82,-2,-0.491,-1.04
B6,-2.86,-3.5,-3.07,-2.79
B7,-2.11,-2.3,-3.14,-2.67
B8,2.91,2.77,0.337,-0.566
B9,2.93,2.64,1.35,0.198
B10,2.07,1.56,2.15,2.07
B11,3.87,2.73,0.799,1.03
B12,0.743,0.454,0.99,0.32
B13,1.32,0.642,-0.249,-1.16
B14,1.21,2.91,2.54,3.54
B15,-0.53,-0.0138,1.04,3.09
B16,3.7,3.86,2.94,1.59
B17,1.39,1.79,2.94,2.05
B18,2.49,2.89,2.13,3.53
B19,0.0302,2.88,2.44,2.95
